{"source": "PubChem BioAssay AID1789", "about": "(The Scripps Research Institute Molecular Screening Center, 2009)", "note": "The campaign covered roughly 290,000 compounds. About 2,700 (0.93%) were called active.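 Rule for the calls: active = inhibition above the screen-wide mean plus 3 SD, computed separately per campaign (cut at about 16% in these data); inactive = the rest.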 The entries come from a sample that favours actives as a whole.", "data": [{"system": "Heat shock protein HSP 90 (rabbit reticulocyte lysate; luciferase refolding)", "test": "inhibitors of HSP90 chaperone activity – cell lysate, luminescence, primary screen (AID 1789);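 note: 0% = DMSO wells and 100% = 60 µM geldanamycin wells; inhibitors lower the luminescence because luciferase stays unfolded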", "details": "3 h, at 5.6 µM, hits give high values", "values": [{"smiles": "CCOC(=O)Cn1c(=O)n(Cc2ccc(OC)cc2)c(=O)c2cccnc21", "inhibition": "-2.48% (inactive)"}, {"smiles": "Cc1ccccc1C1CC(c2cccs2)=NN1S(C)(=O)=O", "note": "(stereo unspecified)", "inhibition": "-0.31% (inactive)"}, {"smiles": "O=C1CSC(c2ccccc2)N1c1nc(-c2ccc(Cl)cc2Cl)cs1", "note": "(stereo unspecified)", "inhibition": "-0.17% (inactive)"}, {"smiles": "O=C(Nc1ccccc1F)c1ccc2c(c1)OCO2", "inhibition": "4.08% (inactive)"}, {"smiles": "COc1ccc(C)cc1NC(=O)CNCc1cccs1", "inhibition": "9.78% (inactive)"}, {"smiles": "Cc1c(CNCCc2ccccc2)c(C(=O)O)c(C)n1-c1ccccc1", "inhibition": "1.5% (inactive)"}, {"smiles": "Cc1nc([N+](=O)[O-])cn1CC(=O)Nc1ccc(Cl)cc1", "inhibition": "-5.8% (inactive)"}, {"smiles": "CCN(C(=O)COc1ccc(C(=O)c2ccccc2)cc1)c1ccccc1", "inhibition": "2.9% (inactive)"}, {"smiles": "CCC(=O)Nc1nc(C)c(C(=O)Nc2cccc(Cl)c2)s1", "inhibition": "-0.01% (inactive)"}, {"smiles": "CC(C)c1ccc(C(=O)OC2CCOC2=O)cc1", "note": "(stereo unspecified)", "inhibition": "3.27% (inactive)"}, {"smiles": "COCc1cc(=O)[nH]c(-c2ccc(C(F)(F)F)cc2)n1", "inhibition": "-1.15% (inactive)"}, {"smiles": "COc1ccc(-c2cn3cccnc3n2)cc1", "inhibition": "0% (inactive)"}, {"smiles": "COc1ccc(-c2cn(-c3ccc(OC)cc3)c(=S)[nH]2)cc1", "inhibition": "0.9% (inactive)"}, {"smiles": "COc1ccc(OCc2cc(C(=O)NCC3(C)COC3)no2)c(Cl)c1", "inhibition": "-3.93% (inactive)"}, {"smiles": "COc1cccc(/C=C/c2ccc3ccccc3n2)c1OC(C)=O", "inhibition": "26.1% (active)"}, {"smiles": "COC(=O)c1sc(NC(=O)c2ccc(OC)cc2OC)nc1C", "inhibition": "36.3% (active)"}, {"smiles": "COc1cc(OC)c(C(=S)N2CCCC2)cc1OC", "inhibition": "-0.17% (inactive)"}, {"smiles": "CCOc1cc(C2/C(=C(/O)c3ccc(S(=O)(=O)N4CCCCC4)cc3)C(=O)C(=O)N2CCOC)ccc1O", "note": "(stereo unspecified)", "inhibition": "-4.72% (inactive)"}, {"smiles": "O=C1c2ccccc2C(Nc2ccc3c(c2)OCCO3)N1Cc1ccco1", "note": "(stereo unspecified)", "inhibition": "16.6% (active)"}, {"smiles": "CCOC(=O)CSc1nc2ccc(C)cc2[nH]1", "inhibition": "1.44% (inactive)"}, {"smiles": "Cc1ccc2nc(-c3ccc(Br)cc3)cn2c1", "inhibition": "75.1% (active)"}, {"smiles": "COc1cc2ccccc2cc1C(=O)Nc1nc(C)c(C(C)=O)s1", "inhibition": "10.7% (inactive)"}, {"smiles": "COc1ccc(C2NC(=S)NC3=C2CCc2ccccc23)cc1OC", "note": "(stereo unspecified)", "inhibition": "-4.91% (inactive)"}, {"smiles": "CCOc1ccc(-c2nnc(-c3ccco3)o2)cc1", "inhibition": "30.8% (active)"}, {"smiles": "c1c2c(cc3sc(N4CCCCC4)nc13)OCCO2", "inhibition": "56.8% (active)"}, {"smiles": "C[n+]1cc(-c2ccccc2)oc1-c1ccccc1", "inhibition": "0.81% (inactive)"}]}]}
